Screens (PubChem)
Most compounds without a hit are left out; they make up all but 1.8% or so of the library.
Vif-APOBEC3F blk: qHTS for Inhibitors of Vif-A3F Interactions: qHTS; HeLa A3F-eYFP + Vif (tagged APOBEC3F with the HIV-1 protein that degrades it), YFP fluorescence increase; Potency, µM (highest dose often 46.1 µM); 0.2% of 390,000 active; also: nearly all actives have a fitted effect of over 65% in size
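HeLa cells stably expressing A3F-eYFP plus Vif, plated and incubated overnight at 37 deg C, then exposed to compounds overnight at 37 deg C. Blocked degradation read as raised yellow fluorescence (Ex 488/Em 500-530).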
VDR inh: Inhibitors of the vitamin D receptor (VDR): qHTS. Vitamin D3 receptor (Homo sapiens), P11473. VDR-SRC2-3 peptide fluorescence polarization, 2 h. Potency, µM, hits mostly inhibitors. 0.93% of 400,000 active. AID 504847, 2011
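VDR–SRC2-3 interaction, FP format. Cmpds 23 nl via pintool, brief spin, 2 h ambient incubation.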
Vif-APOBEC3G blk: qHTS for Inhibitors of Vif-A3G Interactions: qHTS | 0.076% of 410,000 active | Potency, µM (highest dose often 46.1 µM), most hits filed as inhibitors | HeLa A3G-eYFP + Vif (tagged APOBEC3G with the HIV-1 protein that degrades it), YFP fluorescence, overnight | DNA dC->dU-editing enzyme APOBEC-3G (Homo sapiens), Q9HC16; also: nearly all actives have a fitted effect of over 60% in size
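Read-out is eYFP fluorescence (Ex 488/Em 500-530) from Vif-expressing HeLa A3G-eYFP cells; more signal means A3G escaped Vif-mediated degradation. Cells plated overnight, compound pinned in, incubated overnight at 37 deg C.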
rTrxR1 inhibitor: qHTS Assay for Inhibitors of Mammalian Selenoprotein Thioredoxin Reductase 1 (TrxR1): qHTS. Thioredoxin reductase 1, cytoplasmic (Rattus norvegicus), O89049. recombinant rTrxR1, NADPH fluorescence consumption, selenite substrate. Potency, µM (top dose mostly 114 µM), usual class: inhibitors. 1% of 390,000 active. AID 588453, 2011; also: nearly all actives have a fitted effect of over 65% in size
Target sequence (O89049 whole entry, looked up): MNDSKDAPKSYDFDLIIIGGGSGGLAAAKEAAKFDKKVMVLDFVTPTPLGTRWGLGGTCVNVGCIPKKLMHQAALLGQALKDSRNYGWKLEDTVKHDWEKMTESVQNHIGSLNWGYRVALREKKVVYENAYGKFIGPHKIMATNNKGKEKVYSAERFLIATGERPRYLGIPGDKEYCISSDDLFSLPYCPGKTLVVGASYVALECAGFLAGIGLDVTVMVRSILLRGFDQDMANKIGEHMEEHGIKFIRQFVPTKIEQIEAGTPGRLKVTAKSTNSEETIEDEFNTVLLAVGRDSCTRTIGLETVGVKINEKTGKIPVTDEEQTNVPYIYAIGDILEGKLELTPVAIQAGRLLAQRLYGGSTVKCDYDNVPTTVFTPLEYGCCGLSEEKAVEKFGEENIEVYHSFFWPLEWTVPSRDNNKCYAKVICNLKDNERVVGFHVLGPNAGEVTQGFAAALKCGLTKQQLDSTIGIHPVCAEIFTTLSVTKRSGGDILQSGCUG
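Rat TrxR1 (90 nM in the dispensed reagent) was pre-reduced with 400 uM NADPH for 5 min at room temperature, then incubated with compound for 15 min. After 400 uM selenite was added, NADPH fluorescence (Ex 340/Em 450 nm) was followed for 8 min.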
TrxR1 substrate: qHTS Assay for Substrates of Mammalian Selenoprotein Thioredoxin Reductase 1 (TrxR1): qHTS. Potency, µM (titrated, usually from 114 µM). purified TrxR1 substrate turnover, NADPH consumption readout. 0.01% of 390,000 active. AID 588456, 2011; also: nearly all actives have a fitted effect of over 50% in size
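Rat TrxR1, dispensed at 90 nM, was prereduced with 400 uM NADPH (final) for 5 min at ~22 deg C, then incubated with compound 15 min before 400 uM selenite. A first-read NADPH fluorescence drop versus no-compound background flagged substrates.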
Of the large screens only hits and unclear results are named; the others gave an inactive call. Calls follow the shape of the dose curve; as a rule, active = well fitted curve in the direction sought with a large enough effect; inconclusive = small, poorly fitted or top-dose-only effect, or another doubt; inactive = no such curve, though single readings can be large; an effect the other way counts as inactive or inconclusive.

COc1ccc(-c2nn3c(-c4cc(-c5ccccc5)n[nH]4)nnc3s2)cc1	none (no result: Vif-APOBEC3F blk)
COCCCn1c(=N)c(C(=O)NCc2ccco2)cc2c(=O)n3cccc(C)c3nc21	none
O=C(NCc1ccc(F)cc1)c1cccc2c1C(=O)c1ccc(N3CCC(Cc4ccccc4)CC3)cc1S2(=O)=O	Vif-APOBEC3F blk 25µM, Vif-APOBEC3G blk inconclusive
O=c1nc2ccccc2c2n1CC(CN1CCN(c3ccccc3)CC1)N2 (centres undefined)	none (no result: Vif-APOBEC3F blk, Vif-APOBEC3G blk, rTrxR1 inhibitor, TrxR1 substrate)
N=C1/C(=C/c2coc3ccccc3c2=O)C(=O)N=C2SC(c3ccco3)=NN12	Vif-APOBEC3F blk inconclusive, VDR inh inconclusive, rTrxR1 inhibitor 50.1µM
COc1ccc(/C=C/C(=O)NCC2COc3ccccc3O2)cc1OC (centres undefined)	none
O=C(CCSC1=NCCCN1)c1ccc(F)cc1	VDR inh 71µM, rTrxR1 inhibitor inconclusive
CCn1nc(-c2ccc(C)cc2)nc2c(=O)n(C)c(=O)nc1-2	VDR inh inconclusive, rTrxR1 inhibitor inconclusive, TrxR1 substrate 50µM (no result: Vif-APOBEC3F blk)
CC(=O)C(Sc1nn(C)c(=S)s1)C(=O)Nc1ccccc1 (centres undefined)	VDR inh 79.4µM, rTrxR1 inhibitor 22.4µM
C(=C\c1nccc2ccccc12)/c1ccc(N2CCOCC2)cc1	none (no result: Vif-APOBEC3F blk, VDR inh)
CSC1=NSC2=NC(=O)/C(=C\c3coc4ccccc4c3=O)C(=N)N12	Vif-APOBEC3F blk inconclusive, VDR inh inconclusive, Vif-APOBEC3G blk inconclusive, rTrxR1 inhibitor inconclusive
CCSC1(SCC)N=C(N)C2(C#N)C(c3ccccc3)NC(C)=C(C)C12C#N (centres undefined)	none
CCOc1cc(/C=C2\C(=O)N(Cc3ccc(C)cc3)C(C)=C2C(=O)OC)ccc1O	Vif-APOBEC3F blk inconclusive, VDR inh inconclusive, rTrxR1 inhibitor 28.2µM
O=c1c2ccccc2sn1-c1ccc(Cl)cc1	none (no result: VDR inh, rTrxR1 inhibitor, TrxR1 substrate)
O=C(Cc1ccccc1)NCC(=O)OCC(=O)c1ccc2ccccc2c1	none (no result: Vif-APOBEC3F blk)
Clc1ccc(-c2nnc(-c3ccc(Br)cc3)c(N3CCSCC3)n2)cc1	none
CCOC(=O)C(C(=O)OCC)C(Nc1ccc(Br)cc1)c1ccccc1 (centres undefined)	VDR inh 79.4µM, Vif-APOBEC3G blk inconclusive, rTrxR1 inhibitor inconclusive
CCNC(=O)NC(=O)COC(=O)c1ccccc1SCC(=O)NC(=O)NCC	VDR inh inconclusive, rTrxR1 inhibitor 35µM
O=C(COC(=O)C1CCC(=O)N1)Nc1ccccc1Br (centres undefined)	VDR inh 22µM
COc1ccc(C=C2NC(=S)NC2=O)cc1	none
CN(C)c1ccc(/C=C/c2nc3ccccc3c(=O)n2CCO)cc1	Vif-APOBEC3F blk 12.6µM, Vif-APOBEC3G blk 11.2µM
COCCNC(=O)c1noc2c1CCc1cc(OC)ccc1-2	rTrxR1 inhibitor inconclusive
CN(Cc1ccco1)c1ncncc1-c1cccnc1	VDR inh 44.7µM (no result: Vif-APOBEC3F blk, Vif-APOBEC3G blk, rTrxR1 inhibitor, TrxR1 substrate)
N[C@@H](CCS(=O)O)C(=O)O	none (no result: Vif-APOBEC3F blk, Vif-APOBEC3G blk, rTrxR1 inhibitor, TrxR1 substrate)
O=C1COc2ccc(C(=O)COC(=O)c3ccc([N+](=O)[O-])cc3Cl)cc2N1	rTrxR1 inhibitor 50.1µM
Cc1scc(C(=O)NCc2ccco2)c1-c1ccccc1	Vif-APOBEC3F blk inconclusive, VDR inh inconclusive, rTrxR1 inhibitor 14µM
COCCOC(=O)/C(=C\c1cc(C(C)(C)C)c(O)c(C(C)(C)C)c1)C(C)=O	Vif-APOBEC3F blk inconclusive, VDR inh 35µM, rTrxR1 inhibitor inconclusive
COc1cc(-c2nnn(CC(=O)Nc3ccc(OC(F)(F)F)cc3)n2)cc(OC)c1OC	none (no result: Vif-APOBEC3F blk, Vif-APOBEC3G blk)
O=C(O)COc1cccc(/C=C2/SC(=S)N(Cc3ccccc3)C2=O)c1	VDR inh 79.4µM
CC(C)CCNC(=O)c1cc2c(=O)n3ccccc3nc2s1	rTrxR1 inhibitor 44.7µM
CC(=O)O[C@H]1CC(C)(C)C(=C=C/C(C)=C/C=C/C(C)=C/C=C/C=C(C)/C=C/C=C(\C)C(=O)C[C@@]23O[C@]2(C)C[C@@H](O)CC3(C)C)[C@](C)(O)C1	VDR inh inconclusive, rTrxR1 inhibitor 35µM
c1nc2nc(Nc3ccc(N4CCOCC4)cc3)nc(NC3CCCCC3)c2[nH]1	none (no result: Vif-APOBEC3F blk, Vif-APOBEC3G blk, rTrxR1 inhibitor, TrxR1 substrate)
O=C(NN1CCOCC1)c1cccc2ccccc12	VDR inh inconclusive
O=C1CC(N2CCC(c3nc4ccccc4o3)CC2)C(=O)N1c1ccc(Cl)c(C(F)(F)F)c1 (centres undefined)	rTrxR1 inhibitor 18µM
CCOc1cc(C2c3c(oc4ccccc4c3=O)C(=O)N2Cc2ccc3c(c2)OCO3)ccc1O (centres undefined)	none
CCOc1ccc(NC(=O)c2c(NC(=O)c3ccccc3Br)sc3c2CCC(C)C3)cc1 (centres undefined)	VDR inh 39.8µM
NS(=O)(=O)c1ccc(NC(=O)c2cnn3c2NC(=C2CC2)C=C3C(F)F)cc1	none (no result: Vif-APOBEC3F blk, VDR inh)
COc1ccc(N2CCN(CCC(=O)c3ccc4ccccc4c3)CC2)cc1	VDR inh 71µM, rTrxR1 inhibitor 1.8µM
COc1ccc2[nH]c(C(O)C(O)c3nc4c(OC)c(OC)ccc4[nH]3)nc2c1OC (centres undefined)	none (no result: Vif-APOBEC3F blk, VDR inh)
O=C1C=CC(=O)N1Cc1ccccc1	VDR inh 16µM, rTrxR1 inhibitor 0.4µM
Cc1nnsc1S(=O)c1ccc(Cl)cc1 (centres undefined)	none
Nc1c(C(=O)Nc2ccc(F)cc2)sc2nc(-c3cccs3)cc(C(F)(F)F)c12	Vif-APOBEC3F blk inconclusive, Vif-APOBEC3G blk inconclusive
O=C(c1nnsc1S(=O)c1ccc(Cl)cc1)N1CCOCC1 (centres undefined)	VDR inh 7.94µM, rTrxR1 inhibitor 3.55µM
O=C(Nc1ccccc1)c1ccc(Br)o1	none
CC1CC(C)CN(c2cc(N(C)CCO)c([N+](=O)[O-])c3nonc23)C1 (centres undefined)	none
CC1=C/C(=C\C=C(C#N)C#N)N(C)c2ccccc21	Vif-APOBEC3F blk inconclusive, Vif-APOBEC3G blk 1.8µM
CNC(=O)C1C(=S)NC(N)=C(C#N)C1c1ccccc1 (centres undefined)	VDR inh 20µM
